Some of the results follow. Unmarked numbers belong to inactive results. Calls of active or inactive are those of the source.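 Rule for the calls, unless noted: active = activation above a set limit carried over from the earlier primary STAT1 screen (cut at about 140% in these data); inactive = the rest.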

The record followed here is PubChem BioAssay.

Experiment [1] is described as follows: potentiators of IFN-gamma STAT1 reporter activity – cell-based, HTS, luciferase reporter, confirmation (AID 1262).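 Note: simple ratio to median IFN-gamma plus DMSO wells so 0% means no light.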 The settings on record: NIH 3T3 STAT1-luciferase reporter, IFN-gamma potentiation, luminescence; at 5.7 µM; stronger effect = higher value; 100% = IFN-gamma EC80 alone, no compound. In general terms: In a reporter assay the amount or activity of a reporter protein is the signal.

The nature of experiment [2]: enhancement of NF-kB transcriptional signalling – cell-based, HEK293T, luciferase luminescence, TNF-alpha, counter-screen for STAT1 activator project (AID 1306;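 active = activation above the mean of solvent-only control wells plus 3 SD, set per campaign, cut at about 130% in these data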;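 note: TNF-alpha given at a submaximal dose yielding about 80% of full reporter signal; values are well signal over median control so 100% means no change and 0% no light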). Particulars: HEK293T NF-kB luciferase reporter, TNF-alpha stimulated, at 5.7 µM, stronger effect = higher value, 100% = TNF-alpha with vehicle only. Background: A counterscreen serves to expose hits that act by an unwanted route or on another target.

For experiment [3], the target named is Signal transducer and activator of transcription 3 (Homo sapiens) (UniProt P40763). Briefly: enhancers of IL-6 STAT3 transcription – U3A cells, luciferase, luminescence, counter-screen for STAT1 activator project, confirmation (AID 1316;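 active = activation above the solvent-only control well mean plus 3 SD, set per plate batch, cut at about 110% in these data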;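 note: 0% = no luminescence and 100% = median IL-6 plus DMSO wells; higher means more STAT3 reporter activation so hits are non-selective activators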). Particulars: U3A cells STAT3-luciferase reporter, IL-6, luminescence; at 5.7 µM; stronger effect = higher value; 100 = IL-6 alone, no compound effect; cells lack STAT1.

In experiment [4] the target is Toll-like receptor 9 (Homo sapiens) (UniProt Q9NR96). In words: disruptors of TLR9 binding to MyD88 – cell-based, CHO, BLA complementation, fluorescence, triplicate, confirmation (AID 540250;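 active = mean inhibition across three repeats above about 21% taken from the earlier screen, limit read from the data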;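 note: blue over green emission ratio reports constitutive TLR9 MyD88 association via BLA complementation; 0% = DMSO vehicle wells and 100% = clavulanate BLA inhibitor wells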). The settings on record: CCF4 FRET ratio, at 4.98 µM, stronger effect = higher value.
A short description of experiment [5]: BLA reporter readout interference – cell-based, fluorescence, artefact control for TLR9-MyD88 binding inhibitor project (AID 540251;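 active = mean inhibition above a 50% cutoff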;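 note: counterscreen of TLR9-MyD88 hits on CMV-driven BLA in CHO-K1 cells; 0% = DMSO alone and 100% = clavulanate blocking BLA; higher means less blue over green ratio so more BLA blockade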). The settings on record: CHO-BLA cells, CCF4 FRET ratio, at 4.98 µM, stronger effect = higher value.
A short description of experiment [6]: CHO cell viability loss – luminescence, single concentration, cytotoxicity control for TLR9-MyD88 binding inhibitor project (AID 588336; in the data active = inhibition above about 11%). Particulars: TLR9-MyD88 CHO cells cytotoxicity, at 4.98 µM, stronger effect = higher value.
Experiment [7] has as its target Photoreceptor-specific nuclear receptor (Homo sapiens) (UniProt Q9Y5X4). In words: retest of NR2E3-NCOR disrupting agonists – cell-based, luminescence, CHO-S two-hybrid, confirmation (AID 624378;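 active = average inhibition above a cutoff equal to the mean inhibition of all tested compounds plus one SD, cut at about 70% in these data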;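 note: 0% = DMSO in NR2E3 cells and 100% = DMSO in cells lacking NR2E3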). Particulars: CHO-S mammalian two-hybrid NR2E3-NCOR, luciferase luminescence; at 3.98 µM; stronger effect = higher value.
A short description of experiment [8]: nonselective effects on VP16 transactivation – cell-based, luminescence, CHO-S, high throughput, counter-screen for NR2E3 agonist project, confirmation (AID 624379;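 active = mean inhibition above a cutoff equal to the average over all tested compounds plus one standard deviation, cut at about 70% in these data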;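 note: 0% = DMSO with VP16-transfected cells and 100% = DMSO with cells lacking VP16; higher means less reporter light so more repression of VP16 activity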). Particulars: CHO-S GAL4-VP16 luciferase reporter, at 3.98 µM, stronger effect = higher value.
Experiment [9] is described as follows: reduced OD of V66 E. coli with T4 gene 2 phage – absorbance, RecBCD inhibitor project, confirmation (AID 651982;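 active = mean inhibition over triplicates exceeding the hit threshold derived in the original primary screen, cut at about 11% in these data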). The settings on record: E. coli V66 + T4 2- phage, growth OD; at 11.9 µM; stronger effect = higher value.
The nature of experiment [10]: bacterial growth inhibition – absorbance, high throughput, counter-screen for RecBCD inhibitor project (AID 651983; in the data active = inhibition above about 20%;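 note: E. coli strain V66 grown with compound alone and no phage infection; 0% = bacteria with DMSO vehicle only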). Particulars: E. coli viability, absorbance (OD) growth; at 11.9 µM; stronger effect = higher value.
Experiment [11] is described as follows: reduced optical density, T4-challenged addAB+ bacteria – absorbance, E. coli V3065, T4 phage, counter-screen for RecBCD inhibitor project, confirmation (AID 651984;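 active = mean inhibition above the solvent-only control wells' mean plus 3 SD, cut at about 22% in these data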;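 note: higher means less bacterial growth from phage killing when AddAB is blocked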). Particulars: E. coli expressing H. pylori AddAB + T4 phage, OD growth; at 11.9 µM; stronger effect = higher value; gene 2 mutant T4, recBCD-deleted host.
Experiment [12] can be described thus: VP16-driven transactivation reporter suppression – cell-based, luminescence, HEK293, counter-screen for COUP-TFII antagonist project (AID 687007; in the data active = inhibition above about 13%). Particulars: HEK293 Gal4-VP16 luciferase reporter, at 8.5 µM, stronger effect = higher value.
Experiment [13] has as its target COUP transcription factor 2 (Homo sapiens) (UniProt P24468). Briefly: retest of COUP-TFII reporter suppressors – cell-based, luciferase reporter, HEK293, triplicate, confirmation (AID 687008;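 active = mean inhibition over three repeats above a set limit taken from the earlier primary screen, cut at about 38% in these data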;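 note: 100% = cells given the luciferase reporter alone without the COUP-TF2 vector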). The settings on record: HEK293 NGFI-A luciferase reporter, luminescence; at 8.5 µM; stronger effect = higher value.
Experiment [14] relates to HIV-1 integrase (multimerization). In words: stimulation of HIV-1 integrase oligomerization – biochemical, TR-FRET, counter-screen for LEDGF/p75 integration inhibitor project (AID 1053131; in the data active = activation above about 8.9%). The settings on record: TR-FRET HIV-1 integrase multimerization, at 7.7 µM, stronger effect = higher value.
Experiment [15] is described as follows: compounds disturbing TR-FRET signal readout – biochemical, HIV-1 IN multimerization, artefact control for LEDGF/p75-dependent integration inhibitor project, confirmation (AID 1053135;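 active = inhibition above the mean over all tested compounds plus 3 SD, which no compound reached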;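 note: 0% = integrase with antibodies and DMSO and 100% = antibodies without integrase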). Particulars: TR-FRET optical interference counterscreen, at 7.7 µM, stronger effect = higher value. (In general: TR-FRET usually uses a lanthanide donor and a delayed reading to cut background.)

Experiment [16] concerns HIV-1 integrase / human LEDGF/p75 complex. In words: blockers of LEDGF/p75-dependent integrase activity – biochemical, TR-FRET, confirmation (AID 1053136; in the data active = inhibition above about 14%). The settings on record: TR-FRET LEDGF/p75-dependent HIV-1 integration, at 3.7 µM, stronger effect = higher value.
The target in experiment [17] is (Lyso)-N-acylphosphatidylethanolamine lipase (Mus musculus) (UniProt Q8VD66). Briefly: mouse ABHD4 hydrolase blockers, triplicate – biochemical, fluorescence polarization, confirmation (AID 720658;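 active = mean inhibition across replicates above the hit cutoff set in the primary screen, cut at about 30% in these data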;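 note: 0% = wild-type ABHD4 with DMSO and 100% = catalytically dead S159A mutant with DMSO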). The settings on record: purified mABHD4, FP-Rh probe fluorescence polarization; at 8.92 µM; stronger effect = higher value.
In experiment [18] the target is Receptor-interacting serine/threonine-protein kinase 2 (Homo sapiens) (UniProt O43353). In words: inhibitors of RIPK2 association with NOD2 – fluorescence, CHO cells, BLA complementation, triplicate, confirmation (AID 624370;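 active = mean inhibition across replicates above a set limit taken from the earlier primary screen, cut at about 21% in these data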;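 note: 0% = DMSO-only wells and the high end = clavulanate BLA-blocked wells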). Particulars: CCF4 FRET, at 4.98 µM, stronger effect = higher value.
Experiment [19] can be described thus: BLA reporter readout interference – cell-based, CHO-K1 CMV-bla, CCF4 FRET, fluorescence, artefact control for NOD2-RIPK2 interaction inhibitor project, confirmation (AID 624371;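 active = mean inhibition above the low-control mean inhibition plus three low-control SD, cut at about 11% in these data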;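 note: 0% = DMSO only wells and 100% = clavulanate high control wells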). The settings on record: CCF4 FRET ratio, counterscreen, at 4.98 µM, stronger effect = higher value.

Toll-like receptor 9 (Homo sapiens), sequence (Q9NR96 whole entry, looked up): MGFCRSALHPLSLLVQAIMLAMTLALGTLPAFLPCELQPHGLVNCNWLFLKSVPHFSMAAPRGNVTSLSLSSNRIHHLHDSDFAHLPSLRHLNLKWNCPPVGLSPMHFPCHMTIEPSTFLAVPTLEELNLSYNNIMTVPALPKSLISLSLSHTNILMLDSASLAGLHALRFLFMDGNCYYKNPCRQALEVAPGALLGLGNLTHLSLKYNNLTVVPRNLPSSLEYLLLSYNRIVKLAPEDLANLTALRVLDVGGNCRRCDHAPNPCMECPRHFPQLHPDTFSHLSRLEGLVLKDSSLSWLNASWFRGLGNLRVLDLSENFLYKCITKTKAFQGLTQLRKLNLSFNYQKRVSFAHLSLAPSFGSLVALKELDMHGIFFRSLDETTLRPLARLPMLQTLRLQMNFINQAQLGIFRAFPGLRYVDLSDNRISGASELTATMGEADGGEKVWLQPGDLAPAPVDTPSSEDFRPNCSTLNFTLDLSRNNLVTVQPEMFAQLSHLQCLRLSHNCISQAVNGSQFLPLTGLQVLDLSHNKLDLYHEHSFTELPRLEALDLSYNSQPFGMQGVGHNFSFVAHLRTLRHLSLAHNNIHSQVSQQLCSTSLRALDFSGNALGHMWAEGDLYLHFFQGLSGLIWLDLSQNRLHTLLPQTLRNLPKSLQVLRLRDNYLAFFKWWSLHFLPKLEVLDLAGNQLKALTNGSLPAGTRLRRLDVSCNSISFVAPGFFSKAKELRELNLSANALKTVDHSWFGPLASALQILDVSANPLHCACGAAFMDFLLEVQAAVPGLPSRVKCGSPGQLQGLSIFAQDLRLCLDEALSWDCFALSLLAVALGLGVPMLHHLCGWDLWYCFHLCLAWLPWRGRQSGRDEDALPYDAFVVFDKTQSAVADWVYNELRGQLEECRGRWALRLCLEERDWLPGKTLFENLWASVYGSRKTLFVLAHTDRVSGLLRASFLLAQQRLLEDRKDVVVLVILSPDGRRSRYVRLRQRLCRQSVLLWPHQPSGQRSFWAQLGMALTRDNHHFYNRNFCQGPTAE
(Lyso)-N-acylphosphatidylethanolamine lipase (Mus musculus), sequence (Q8VD66 whole entry, looked up): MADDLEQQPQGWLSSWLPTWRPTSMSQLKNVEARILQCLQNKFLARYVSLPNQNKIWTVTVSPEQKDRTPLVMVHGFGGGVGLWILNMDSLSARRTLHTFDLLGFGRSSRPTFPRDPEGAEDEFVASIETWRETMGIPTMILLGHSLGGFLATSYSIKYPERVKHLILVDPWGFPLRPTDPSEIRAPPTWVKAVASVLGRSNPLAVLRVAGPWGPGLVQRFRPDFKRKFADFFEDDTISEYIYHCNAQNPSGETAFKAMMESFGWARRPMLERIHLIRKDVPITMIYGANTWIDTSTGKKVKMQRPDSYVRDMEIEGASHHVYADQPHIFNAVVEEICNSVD
COUP transcription factor 2 (Homo sapiens), sequence (P24468 whole entry, looked up): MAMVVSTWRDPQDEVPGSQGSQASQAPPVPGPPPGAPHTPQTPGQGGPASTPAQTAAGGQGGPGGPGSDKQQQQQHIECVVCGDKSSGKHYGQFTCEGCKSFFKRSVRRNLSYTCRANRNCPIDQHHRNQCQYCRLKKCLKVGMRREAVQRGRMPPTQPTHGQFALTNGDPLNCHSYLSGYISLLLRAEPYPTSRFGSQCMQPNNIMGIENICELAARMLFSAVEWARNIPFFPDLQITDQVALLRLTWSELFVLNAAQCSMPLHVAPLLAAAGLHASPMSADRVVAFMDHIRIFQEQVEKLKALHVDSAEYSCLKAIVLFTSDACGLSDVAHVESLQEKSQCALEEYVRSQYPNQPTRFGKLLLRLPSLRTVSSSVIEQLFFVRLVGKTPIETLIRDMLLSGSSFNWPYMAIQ
Photoreceptor-specific nuclear receptor (Homo sapiens), sequence (Q9Y5X4 whole entry, looked up): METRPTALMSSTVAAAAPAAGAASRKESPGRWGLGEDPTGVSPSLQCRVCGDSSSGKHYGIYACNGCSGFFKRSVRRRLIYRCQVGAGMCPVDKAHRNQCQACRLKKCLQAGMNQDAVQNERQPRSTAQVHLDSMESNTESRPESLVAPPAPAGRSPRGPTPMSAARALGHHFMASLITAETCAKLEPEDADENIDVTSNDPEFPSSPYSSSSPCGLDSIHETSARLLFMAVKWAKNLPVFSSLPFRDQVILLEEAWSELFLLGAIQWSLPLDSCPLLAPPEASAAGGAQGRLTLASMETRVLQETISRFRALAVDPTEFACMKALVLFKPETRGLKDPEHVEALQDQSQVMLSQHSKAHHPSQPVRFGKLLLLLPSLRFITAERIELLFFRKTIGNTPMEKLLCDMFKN
Receptor-interacting serine/threonine-protein kinase 2 (Homo sapiens), sequence (O43353 whole entry, looked up): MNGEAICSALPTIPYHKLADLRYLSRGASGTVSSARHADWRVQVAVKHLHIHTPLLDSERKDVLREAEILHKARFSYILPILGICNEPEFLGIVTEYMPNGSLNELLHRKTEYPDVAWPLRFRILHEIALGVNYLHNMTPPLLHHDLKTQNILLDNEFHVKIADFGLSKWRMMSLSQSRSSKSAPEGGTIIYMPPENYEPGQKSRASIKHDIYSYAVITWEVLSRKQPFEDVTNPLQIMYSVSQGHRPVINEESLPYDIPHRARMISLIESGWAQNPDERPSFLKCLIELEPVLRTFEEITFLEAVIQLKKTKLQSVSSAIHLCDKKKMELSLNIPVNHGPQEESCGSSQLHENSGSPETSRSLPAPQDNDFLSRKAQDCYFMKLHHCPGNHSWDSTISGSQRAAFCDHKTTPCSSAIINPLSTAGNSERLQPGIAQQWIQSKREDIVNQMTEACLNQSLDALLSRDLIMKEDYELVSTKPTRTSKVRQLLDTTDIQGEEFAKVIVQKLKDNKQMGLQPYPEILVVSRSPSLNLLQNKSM

On to `COc1ccc(/C=N/Nc2nc3ccccc3o2)cc1OC`, for which the activation (% of control) in experiment [1] was 208% (active); in experiment [2], 133%; in experiment [3], 108%.

Regarding `COc1ccc2oc(-c3cccc(NC(=O)CSc4ccc(Cl)cc4)c3)nc2c1`, the activation (% of control) was 216% (active) in [1], 140% (active) in [2] and 100% in experiment [3].

Turning to `CN(O)C(=S)c1ccccc1`, the inhibition (usually the change of the read-out against control, counted positive when it falls) is 5.28% in [4]; 0.06% in [5]; 97.2% (active) in experiment [6]; -14.5% in [7]; -3.62% in [8]; 53% (active) in experiment [9]. Moreover, the inhibition is 62.5% (active) in experiment [10]; 84.6% (active) in [11]; -6.65% in experiment [12]; -5.38% in [13]; -2.07% in experiment [15]; -6.13% in experiment [16]. The activation in experiment [14] was 0.55%.

As to `O=C1C=CC(=O)N1c1ccc(N2CCCCC2)cc1`, the results for the inhibition in experiment [17], in experiment [15] and in [16] were 17.5%, -8.48% and 5.47%, respectively. Also, in experiment [14], the activation was 1.69%.

For `COc1ccc(/C=N/Nc2nc3ccccc3c(=O)[nH]2)cc1`, the values for the activation (% of control) in [1], in [2] and in experiment [3] were 169% (active), 119% and 102%, respectively.

On to `CCN(CC)CCCC(C)n1c2nc(=O)[nH]c(=O)c-2nc2cc(Cl)ccc21` (stereo not given), for which the inhibition in [4] was 12.3%; in experiment [5], 14.8%; in experiment [6], -0.12%; in experiment [18], 38.1% (active); in [19], 40% (active); in [17], 44.4% (active). Besides, the values for the inhibition in [15] and in experiment [16] were -7.01% and 59.8% (active), respectively. For the same compound, the activation in experiment [14] is 2.04%.
